Screening results: PubChem BioAssay, National Center for Advancing Translational Sciences (NCATS)
D1 ag: agonists of human D1 dopamine receptor; P21728; HEK293 T-REx D1 cells, calcium flux, agonist mode; activation, % at 2 µM; 360,000 tested, 1% active; AID 504660; in the data active means activation above about 30%
Target sequence (P21728 whole entry, looked up): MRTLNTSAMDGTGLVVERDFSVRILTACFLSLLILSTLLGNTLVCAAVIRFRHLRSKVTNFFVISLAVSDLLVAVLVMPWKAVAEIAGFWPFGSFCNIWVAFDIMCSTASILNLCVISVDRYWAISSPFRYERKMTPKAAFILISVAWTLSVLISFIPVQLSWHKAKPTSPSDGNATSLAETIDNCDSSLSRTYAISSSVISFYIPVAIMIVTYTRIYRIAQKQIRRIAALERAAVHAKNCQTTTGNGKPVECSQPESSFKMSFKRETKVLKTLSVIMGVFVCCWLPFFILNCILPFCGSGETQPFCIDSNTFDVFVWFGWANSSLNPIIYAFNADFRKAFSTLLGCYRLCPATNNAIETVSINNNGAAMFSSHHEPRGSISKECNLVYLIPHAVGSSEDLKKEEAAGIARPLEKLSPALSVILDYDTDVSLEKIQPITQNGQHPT
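Inducible HEK293 T-REx D1 cells, force-coupled to calcium signalling, were plated at 4000 cells/well with tetracycline and held overnight at 30 C. After no-wash calcium dye loading, compound-evoked calcium rise over 180 s flagged agonists.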
D1 potentiator: enhances dopamine response at the human D1 receptor; P21728; HEK293 TREx D1 cells, calcium flux, dopamine EC20 potentiation; potentiation, % at 10 µM; 360,000 tested, 0.036% active; in the data active means potentiation above about 30%
D1 antagonist: human D1 dopamine receptor antagonism | HEK293 TREx D1 cells, calcium flux, dopamine EC80; active compounds read low | activity change, negative = inhibition, % at 10 µM | 360,000 tested, 3.2% active | AID 504652; in the data active means activity change below about -30%
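Inducible Hek293 Trex D1 cells (tetracycline, overnight, 30 C). Calcium dye 30–90 min RT. Antagonist mode: EC80 dopamine added after 180 s compound read.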
D3 antag: D3 dopamine receptor (human) antagonism; AID 652054; max response, negative = inhibition, %; D3R cells, DiscoveRx beta-arrestin luminescence, antagonist mode; active compounds read low; 360,000 tested, 2.5% active; P35462; in the data active means max response below about -50%
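Cells expressing the human receptor were seeded at 1500 cells/well, incubated overnight at 37 degrees C in 5% CO2, then exposed to library compounds with dopamine controls for 90 minutes at 37 degrees C before luminescent detection.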
D3 ag: D3 dopamine receptor (human) agonism. P35462. D3R DiscoveRx beta-arrestin cells, luminescence, 90 min. max activation, %. 410,000 tested, 0.58% active; in the data active means max activation above about 30%
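Agonist-mode cell screen: cells plated at 1500/well and incubated overnight at 37 °C, then exposed to library compounds for 90 min at 37 °C. Detection reagent was added for 30–60 min at room temperature, and luminescence was read.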
Of the large screens only hits and unclear results are named; the others gave an inactive call; ! = a repeat was not active. Hits are enriched below; roughly 6.1% of the tested compounds scored in any of these assays.

Cc1ccc(C(=O)N2CCN(c3ccc(NC(=O)c4cccnc4)cc3)CC2)cc1	D1 antagonist -31
O=C(Nc1ccc(C(=O)Oc2ccccc2)c(O)c1)c1ccco1	D1 antagonist -36
Cc1ccc(O)c(-c2cc(C(F)(F)C(F)F)[nH]n2)c1	D1 ag 164.1
Cc1cc(CNC(=O)COc2ccc(F)cc2)c2ccccc2n1	none
COc1cc(CN(C(=O)c2ccc(C)cc2)c2ccccn2)cc(OC)c1OC	none (no result: D3 antag)
COc1ccc2c(c1)CC(C(=O)Nc1c(C)cc(C)cc1C)CO2 (stereo unspecified)	none (no result: D3 antag)
O=c1c2oc3ccccc3c2n(Cc2cccc(C(F)(F)F)c2)c(=O)n1Cc1ccc2c(c1)OCO2	none (no result: D3 antag)
CCN1CC2=C(OC(N)=C(C#N)C2c2ccccc2)/C(=C\c2ccccc2)C1 (stereo unspecified)	D1 antagonist -73
CCC(=O)Nc1cccc(C(=O)OCC(=O)c2ccccc2Cl)c1	D1 antagonist -37
O=C(NC1CCCCC1)c1ccc(CSc2nc3ccncc3n2Cc2cccc(F)c2)cc1	none (no result: D3 antag)
Cc1ccc(S(=O)(=O)c2c(Nc3cc(C)ccc3C)sc(C(=O)c3ccc4c(c3)OCO4)c2N)cc1	D1 ag 83.9 (no result: D3 antag)
Cc1nn(C)c2c1c(C(F)(F)F)cc(=O)n2C(C)C(=O)NCc1ccccc1 (stereo unspecified)	none (no result: D3 antag)
O=C(c1ccccc1)c1cccn1CC(=O)N1CCc2ccccc2C1	D3 antag -54
CC(C)(C)c1ccc(C(=O)NC(=S)NNC(=O)c2cccs2)cc1	D1 ag 367
CC(=O)c1ccc(OCC(O)CN2CCN(Cc3ccc4c(c3)OCO4)CC2)cc1 (stereo unspecified)	D3 antag -50.9!
COc1ccccc1C(c1nnnn1Cc1ccccc1)N1CCN(c2nc3ccccc3s2)CC1 (stereo unspecified)	none
CCN(CC)CCNC(=O)c1cc(-c2ccc(Br)s2)nc2ccccc12	D1 ag 34!, D3 antag inconclusive
CSc1ccc(NC(=O)NCCN2CCc3ccccc3C2)cc1	D3 antag -61.1
CC[C@@]12C(=O)N(c3cccc(Cl)c3)C(=O)N1[C@H](c1cccc(C)c1)[C@@H]1C(=O)N(Cc3ccccc3)C(=O)[C@@H]12	D3 antag inconclusive
O=C1c2cccc3c(O)ccc(c23)C(=O)N1Cc1ccco1	D1 ag 271.5
O=S(=O)(Nc1cc(Br)cc2cccnc12)c1ccccc1	none (no result: D3 antag, D3 ag)
Cc1onc(C(=O)NN)c1-c1csc(COc2ccc(Cl)cc2)n1	D3 ag 44
Cc1c(Br)cc(C(=O)OC2CCN(C)CC2)c(C)c1C	D3 antag -88
Cc1cc(C)cc(-n2c(SCC(=O)Nc3ccccc3)nc3c(oc4ccccc43)c2=O)c1	none (no result: D3 antag)
COc1cc2cc(C(=O)N3CCc4ccccc4C3)[nH]c2cc1OC	D1 antagonist -33.4
CN(C)c1cc[n+](CC(=O)Nc2ccc(Cl)cc2)cc1	none
Cc1nn(-c2ccc3nnc(C)n3n2)c(C)c1CCC(=O)Nc1ccc(OC(F)(F)F)cc1	none (no result: D3 antag)
CC(=O)c1c(C)nc2ccccc2c1N	none
O=C(CCN1C(=O)/C(=C/c2cccs2)SC1=S)Nc1ccc(C(=O)O)cc1	none
CCOc1ccc(S(=O)(=O)N(CC(=O)NCCSc2ccccc2)c2ccccc2)cc1	none (no result: D3 antag)
N#C/C(=C\c1ccc(-c2ccc(F)cc2)o1)C(=O)Nc1nc(-c2cccs2)cs1	none
O=C(NCc1ccccc1)C1c2ccccc2OCC(=O)N1Cc1cccnc1 (stereo unspecified)	D3 antag -60.6 (no result: D1 ag, D1 potentiator, D1 antagonist)
Cc1cc(=O)c2cc(C(=O)Nc3ccc(C)c(C)c3)ccc2[nH]1	none (no result: D3 antag)
O=C(CSc1nc(-c2ccccc2)no1)N1CCCCC1	none (no result: D3 antag)
CC(Cc1ccccc1)NC(=O)c1cc2ccccc2o1 (stereo unspecified)	D1 ag 48
Clc1ccc(Nc2nnc(Cc3ccncc3)c3ccccc23)cc1	none (no result: D1 ag, D1 potentiator, D1 antagonist, D3 antag)
NC(=O)CS(=O)(=O)c1nc2ccccc2n1Cc1ccccn1	D1 antagonist -38
CC(C)C[C@H]1CNC(=S)N1CC1CCN(CCC23CC4CC(CC(C4)C2)C3)CC1	D3 antag -72 (no result: D1 ag, D1 potentiator, D1 antagonist)
O=C(CCCCCn1c(=O)c2sccc2n(Cc2ccc(Cl)cc2)c1=O)NCc1ccc2c(c1)OCO2	none (no result: D3 antag)
COc1ccccc1CN1CCN(Cc2nc(-c3ccc(C)cc3)oc2C)CC1	none
CCc1ccc(NC(=O)N2CCN(Cc3cc(=O)n4nc(-c5ccccc5OC)sc4n3)CC2)cc1	none (no result: D3 antag)
CCCc1nn2c(=O)cc(COC(=O)c3ccc(NC(=O)c4cccs4)cc3)nc2s1	none (no result: D3 antag)
COc1ccccc1Nc1ccc(C(=O)O)cc1[N+](=O)[O-]	D3 antag -58.9
CC1(c2ccc(OC(F)F)cc2)NC(=O)N(CC(=O)NC2CCCCC2)C1=O (stereo unspecified)	none
COc1ccc(CNCc2cc(Cl)ccc2O)cc1	D1 ag 38
Cn1cccc1/C=N/NC(=O)Cn1cnc2ccccc21	D3 antag -75
CCOc1ccc(NC(=O)NCc2cccn2C)cc1	D1 antagonist -42
COCc1cc(C)nc(SCc2ccc(F)cc2)c1C#N	none
O=C(/C=C/c1ccccc1)NCCSCc1ccc(Cl)cc1	none
Cc1[nH]c(=S)c(C#N)c(C)c1CC(=O)c1ccc(Br)cc1	none
O=C(CSc1n[nH]c(=O)n1Cc1ccccc1)Nc1ccc(F)c(F)c1F	D1 ag 34
C=CCC(CC=C)(CNC(=O)C(=O)Nc1ccc(C)cc1)c1ccccc1	none (no result: D3 antag)
O=C(c1cc2c(=O)n3ccccc3nc2s1)N1CCN(Cc2ccc3c(c2)OCO3)CC1	D1 antagonist -31.1
CCOC(=O)C1=C(Cn2cnc3ccccc32)NC(=O)NC1c1ccc(OC)cc1 (stereo unspecified)	none
Cn1c(=O)oc2cc(S(=O)(=O)N3CCCC(C(=O)N4CC=C(c5ccccc5)CC4)C3)ccc21 (stereo unspecified)	none (no result: D3 antag, D3 ag)
COc1ccc(-c2cc(C(=O)Nc3c(C)nn(Cc4ccccc4Cl)c3C)no2)cc1OC	D1 antagonist -39.9
COc1ccc2c(c1OC)C(=O)OC2CC(=O)O (stereo unspecified)	D1 antagonist -30.1, D3 antag -54.5
O=C(Nc1ccc(Cl)cc1)c1cc2c(cc1O)[nH]c1ccccc12	D1 antagonist -38
Cc1cc(C)c2oc(-c3ccc(C)c(NC(=O)/C=C/c4ccco4)c3)nc2c1	none (no result: D3 antag)
Cc1ccccc1NC(=O)NCCCN1CCN(C)CC1	none
O=S(=O)(c1ccccc1)c1nnn2c1nc(NC1CCCCCC1)c1sccc12	none (no result: D3 antag)
Cc1c(C(=O)Nc2ccc(F)cc2F)oc2c1-c1nn(Cc3c(F)cccc3Cl)cc1CC2	none (no result: D3 antag)
Cc1ccc(NC(=O)N2CCc3c(sc4c3CCCC4)C2c2ccccc2)cc1F (stereo unspecified)	none (no result: D3 antag)
